Experimental findings from PubChem BioAssay (NCATS) are described below.

Test [1] can be described thus: qHTS assay for measurement of the activity of small molecule inhibitors on Zika virus induced Caspase-3 activity in human iPSC derived neural progenitor cells (hNPCs) (AID 1224857). Also: nearly all actives have a fitted effect of over 65% in size. In outline:
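In medium with heparin 2 ug/ml and cyclopamine 2 uM, hNPCs (350 cells/well) received compound for one hour and then Zika virus at 2 FFU/cell; caspase activity was measured by Caspase-Glo 3/7 luminescence 6 h post-infection.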
On the technique in general: Quantitative high-throughput screening tests each substance at several concentrations.

Test [2] is described as follows: qHTS assay for measurement of the activity of small molecule inhibitors on Zika virus induced Caspase-3 activity in human astrocytoma cells (AID 1224859). Summed up:
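A cell-based luminescent caspase-3/7 assay used SNB-19 cells infected with ZIKV (2 FFU/cell) for 6 h following 1 h compound pretreatment.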

Results filed as inconclusive are left out. Entries that show only a call come without a potency. Active and inactive are the calls of the source. Calls follow the shape of the dose curve; as a rule, active = well fitted inhibition curve with a large enough effect; inconclusive = small, poorly fitted or top-dose-only effect; inactive = no such curve, though single readings can be large or run the other way. Where a SMILES comes first, the peptide text is derived from it. [ ]: non-standard residue; d: D form. pGlu = O=C1CC[C@@H](C(=O)O)N1

For `Cc1nc(C2CCCCC2)c(-c2ccc(S(N)(=O)=O)c(F)c2)o1`, the Potency result in test [1] was “inactive”. Also, in test [2], the compound was classed as inactive.
On to `CCc1cc2cc(OC)c(OC)cc2c(Cc2ccccc2)n1`, for which, in test [1], the Potency result was “inactive”. Also, the call in test [2] was inactive.
In the case of `CO[C@@H]1[C@@H](OC)[C@H](C)[C@@](O)(CC(=O)O)O[C@H]1[C@H](C)[C@H]1O[C@@]2(CC[C@@](C)([C@H]3CC[C@@](C)([C@@H]4O[C@@H]([C@H]5O[C@](C)(O)[C@H](C)C[C@@H]5C)C[C@@H]4OC4C[C@H](OC)[C@@H](OC)[C@H](C)O4)O3)O2)C[C@H](O)[C@H]1C` (stereo partly drawn), the Potency entry in test [1] is “inactive”. For the same compound, the result in test [2] was inactive.
In the case of `NC(=O)C1(N2CCCCC2)CCN(CCCN2c3ccccc3CCc3ccc(Cl)cc32)CC1`, in test [1], the Potency entry is “inactive”. Besides, the compound was classed as inactive in test [2].
With `CC(=O)OCC(=O)[C@@]1(O)CCC2C3CCC4=CC(=O)CC[C@]4(C)C3[C@@H](O)C[C@@]21C` (stereo partly drawn), the Potency result in test [1] is “inactive”. The outcome in test [2] was inactive.
Consider `COc1c(C)c2c(c(O)c1C/C=C(\C)CCC(=O)OCCN1CCOCC1)C(=O)OC2`, for which the Potency entry in test [1] is “inactive”. Besides, the outcome in test [2] was inactive.
With `CCC(CN)=C(c1ccccc1)c1ccccc1`, the Potency result in test [1] is “inactive”. In test [2], the outcome was inactive.
For the compound `C[C@H](N)C(=O)N[C@@H](C)C(=O)NC1[C@H]2CN(c3nc4c(cc3F)c(=O)c(C(=O)O)cn4-c3ccc(F)cc3F)C[C@@H]12` (stereo partly drawn), the Potency result in test [1] was “inactive”. For the same compound, the compound was classed as inactive in test [2].
In the case of `CCNC(=O)[C@@H]1CCCN1C(=O)[C@H](CCCN=C(N)N)NC(=O)[C@H](CC(C)C)NC(=O)CNC(=O)[C@H](Cc1ccc(O)cc1)NC(=O)[C@H](CO)NC(=O)[C@H](Cc1c[nH]c2ccccc12)NC(=O)[C@H](Cc1cnc[nH]1)NC(=O)[C@@H]1CCC(=O)N1` ([pGlu]HWSYGLRP-NHEt), in test [1], the Potency result was “inactive”. Further, the call in test [2] was inactive.
`COc1cc2nc(Cl)nc(N)c2cc1OC`: the Potency entry in test [1] is “inactive”. For the same compound, the compound was called inactive in test [2].
As for `CN(C)CCCOC1(Cc2ccccc2)CCCCCC1`, the Potency result in test [1] is “inactive”. In addition, the compound was called inactive in test [2].
Turning to `CCCCOC(=O)CCCCCCCCC(=O)OCCCC`, the Potency result in test [1] is “inactive”. Further, in test [2], the compound was classed as inactive.
`O=[N+]([O-])c1cncn1CCN1CCOCC1`: in test [1], the Potency result was “inactive”. Further, the result in test [2] was inactive.
Regarding `C/C=C(/C(=C/C)c1ccc(OC(C)=O)cc1)c1ccc(OC(C)=O)cc1`, in test [1], the Potency entry was “inactive”. Besides, in test [2], the outcome was inactive.
Take `Nc1ccc(C(=O)OCC(O)CO)cc1` (stereo not drawn): the Potency entry in test [1] is “inactive”. For the same compound, the call in test [2] was inactive.
With `CC1(C)O[C@@H]2C[C@H]3[C@@H]4CCC5=CC(=O)C=C[C@]5(C)[C@@]4(F)[C@@H](O)C[C@]3(C)[C@]2(C(=O)CO)O1`, the Potency entry in test [1] is “inactive”. Further, the result in test [2] was inactive.
For `Cn1cc(S(C)=O)c(=O)c2ccc(F)cc21` (stereo not drawn), in test [1], the Potency result is “inactive”. For the same compound, in test [2], the outcome was inactive.
With `Cc1ccccc1C(=O)N1CC/C(=N\OS(=O)(=O)O)c2ccc(Cl)cc21`, in test [1], the Potency result is “inactive”. In addition, the compound was classed as inactive in test [2].
As for `O=C(c1ccco1)N1CCNCC1`, the Potency entry in test [1] is “inactive”. Moreover, the result in test [2] was inactive.
As to `CCOc1ccccc1OCC1CNCCO1` (stereo not drawn), the Potency entry in test [1] is “inactive”. In test [2], the outcome was inactive.
As for `CCOc1c(N2CCOCC2)cnn(C)c1=O`, the Potency entry in test [1] is “inactive”. Besides, in test [2], the call was inactive.
On to `CCOC(=O)C(=O)CCc1ccccc1`, for which, in test [1], the Potency result was “inactive”. In addition, in test [2], the outcome was inactive.
Take `CCC(=O)O[C@]1(C(=O)COC)[C@@H](C)C[C@H]2[C@@H]3CCC4=CC(=O)C=C[C@]4(C)C3(F)[C@@H](O)C[C@@]21C` (stereo partly drawn): the Potency entry in test [1] was “inactive”. Besides, the compound was classed as inactive in test [2].
As for `CCCCC(=O)OCC(=O)[C@H]1[C@H](C)C[C@H]2[C@@H]3C[C@H](F)C4=CC(=O)C=C[C@]4(C)[C@@]3(F)[C@@H](O)C[C@@]21C`, the Potency entry in test [1] is “inactive”. Besides, in test [2], the result was inactive.
`O=C(COCCOCCOCC(=O)Nc1c(I)cc(I)c(C(=O)O)c1I)Nc1c(I)cc(I)c(C(=O)O)c1I`: the Potency result in test [1] is “inactive”. Further, in test [2], the call was inactive.
`NC(=O)NC1N=C([O][Al])NC1=O` (stereo not drawn): in test [1], the Potency result was “inactive”. Moreover, the outcome in test [2] was inactive.
On to `CN(C)CCOC(c1ccccc1)c1ccc(Br)cc1` (stereo not drawn), for which, in test [1], the Potency entry was “inactive”. The compound was classed as inactive in test [2].
`CCCCCC[C@@H](CCC)C(=O)O`: in test [1], the Potency entry is “inactive”. For the same compound, the compound was called inactive in test [2].
Take `Cc1cc2nc3ccc(=[N+](C)C)cc-3sc2cc1N`: in test [1], the Potency entry is “inactive”. Also, the outcome in test [2] was inactive.
`O=[N+]([O-])c1nccn1CO[C@@H](CO)[C@H](O)CO`: the Potency entry in test [1] is “inactive”. In test [2], the compound was classed as inactive.
Turning to `CC(=O)OCC[N+](C)(C)C`, in test [1], the Potency entry was “inactive”. Moreover, the compound was classed as inactive in test [2].
As to `CCOC(=O)C(O)c1ccccc1` (stereo not drawn), the Potency result in test [1] is “inactive”. Moreover, the call in test [2] was inactive.
`N#C/C(=C1/SC[C@@H](c2ccc(Cl)cc2Cl)S1)n1ccnc1`: in test [1], the Potency entry is “inactive”. Also, the compound was called inactive in test [2].
Take `CC1CCCCN1CCCOC(=O)c1ccc(OC2CCCCC2)cc1` (stereo not drawn): in test [1], the Potency result was “inactive”. Further, in test [2], the result was inactive.
`COc1ccccc1N1CCN(CCN2C(=O)CC3(CCCC3)CC2=O)CC1`: the Potency entry in test [1] is “inactive”. For the same compound, the result in test [2] was inactive.
In the case of `CCCCCCn1c(=O)c2c(ncn2C)n(C)c1=O`, the Potency result in test [1] is “inactive”. Besides, the compound was called inactive in test [2].
As to `O=C1c2ccccc2CCc2ccccc21`, the Potency entry in test [1] is “inactive”. Further, the compound was classed as inactive in test [2].
`CO[C@@]1(NC(=O)CSC[C@@H](N)C(=O)O)C(=O)N2C(C(=O)O)=C(CSc3nnnn3C)CS[C@@H]21`: in test [1], the Potency entry was “inactive”. Further, the outcome in test [2] was inactive.
As to `C/C(=C(/OCCOc1ccc(Cl)cc1)c1ccc(Cl)cc1Cl)n1ccnc1`, the Potency result in test [1] is “inactive”. For the same compound, the call in test [2] was inactive.
